62 molecules from PubChem BioAssay AID2315 (National Center for Advancing Translational Sciences (NCATS), 2010) can be followed below.

For orientation: inhibition means the change of the read-out against control, counted positive when it falls.

Each structure is given as a SMILES string. Among all 290,000 compounds or so, about 27,000 (9.3%) were called active. What follows is part of a selection rich in actives, with near analogues and random picks from the rest. Unmarked numbers belong to inactive results. Rule as the data show it: active = inhibition mostly above about 28% (no sharp cut-off); inactive = mostly below about 43%.

The nature of this experiment: A qHTS for Small Molecule Inhibitors of Shiga Toxin. Also: 0% is about no effect. The note with it: Vero cells, Shiga toxin protein synthesis inhibition reporter; at 38.7 µM, active compounds read high. On the technique in general: Quantitative high-throughput screening tests each substance at several concentrations.
Take `CCn1cc(/C=C(\NC(=O)c2cc(OC)c(OC)c(OC)c2)C(=O)N2CCN(C)CC2)c2ccccc21`: the inhibition is -5.81%.

Regarding `Cc1c(CC(=O)NCC(=O)NCC(=O)O)c(=O)oc2cc3oc4c(c3cc12)CCCC4`, the inhibition was 2.91%.

Consider `CC(NC(=O)c1ccccc1C(=O)O)c1ccc(-n2ccnc2)cc1` (configuration not stated), for which the inhibition was 14.3%.

Regarding `CCCN1CCn2c3c(c4cc(Br)ccc42)CCCC31` (configuration not stated), the inhibition is 31.7% (active).

As to `CCOc1cccc2c1OC1(CCCCC1)N1N=C(c3cccnc3)CC21` (configuration not stated), the inhibition was 42.4% (active).

`C/C(=N\Nc1ncc(Cl)cc1Cl)c1cccs1`: the inhibition was 101% (active).

On to `O=C(CC1NCCNC1=O)Nc1cc(Cl)cc(Cl)c1` (configuration not stated), for which the inhibition was -12.8%.

With `Cc1cccc(N2C(=O)SC(SC(=Nc3ccccc3)Nc3ccccc3)C2=O)c1` (configuration not stated), the inhibition is 83.9% (active).

In the case of `COC(=O)c1cc(OCC(=O)NC2CCCc3ccccc32)cc(C(=O)OC)c1` (configuration not stated), the inhibition was -5.73%.

With `CN1/C(=C\C(=O)c2oc3ccccc3c2N)C(C)(C)c2ccccc21`, the inhibition is 14.5%.

Take `COc1cccc2cc(C(N)=O)/c(=N\NC(=O)c3ccccc3)oc12`: the inhibition is 97% (active).

With `CC1=C(C(=O)OC(C)(C)C)C(c2ccc(Br)cc2)NC(=O)N1CCCC(=O)O` (configuration not stated), the inhibition is 9.92%.

Regarding `Cc1oc2c(F)c(F)c(F)c(F)c2c1S(=O)(=O)Nc1cccc(C(F)(F)F)c1`, the inhibition is -4.67%.

On to `CC1CN/C(=C\C(=O)c2ccc(Br)cc2)C(=O)N1` (configuration not stated), for which the inhibition is 67.3% (active).

For `Cc1cccc(C)c1NC(=O)CSc1nc2c([nH]1)c(=O)n(C)c(=O)n2C`, the inhibition is -8.9%.

Take `O=C1C2C(c3ccccc3)CC=CC2C(c2ccoc2)N1Cc1ccccc1` (configuration not stated): the inhibition is -1.21%.

With `Cc1ccccc1-c1nnn(CC(=O)c2ccc(S(=O)(=O)N3CCCC3)cc2)n1`, the inhibition was -5.14%.

In the case of `CC(=O)c1ccc(N2CCN(C(=O)c3ccc4nc[nH]c4c3)CC2)cc1`, the inhibition was 29.9% (active).

Take `COC(=O)CCc1ccccc1S(=O)(=O)N(CCC(=O)OC)Cc1ccccc1`: the inhibition is -5.55%.

Consider `CCCNC(=O)c1ccc(N2CCC3(CC2)CC(c2ccc(Cl)cc2)=NO3)c([N+](=O)[O-])c1`, for which the inhibition was 0.364%.

Consider `COc1ccccc1OCCNC(=O)CCNC(=O)c1ccccc1Cl`, for which the inhibition was 5.05%.

Take `Cc1ccc(N=Nc2c(C)[nH]n(-c3ccccc3)c2=O)cc1`: the inhibition is 25.5%.

For the molecule `O=C(Nc1ccc(Cl)cc1)c1ccsn1`, the inhibition was 71.9% (active).

On to `Cc1ccccc1N1CCN(CCCN2C(=O)C3CCCCN3C2=O)CC1` (configuration not stated), for which the inhibition was -5.61%.

Consider `COc1cc(/C=N/NC(=O)CNC(=O)c2ccncc2)ccc1OC(C)=O`, for which the inhibition is -3.89%.

Turning to `Nc1nc(Nc2ccccc2F)nc(NC2CCCCC2)c1[N+](=O)[O-]`, the inhibition is 2.97%.

`CSc1nc(O)c(Cc2ccccc2)c(=O)[nH]1`: the inhibition was 13.7%.

For `COC(=O)c1cc(S(=O)(=O)Nc2ccc(C)c(F)c2)c[nH]1`, the inhibition was 9.13%.

Regarding `O=Cc1ccc(OCc2cn3ccccc3n2)cc1`, the inhibition is 57.2% (active).

Consider `O=C(Nc1ccccc1C(=O)N1CCCCC1)c1ccco1`, for which the inhibition was -5.5%.

As for `O=C(CCc1ccccc1)Nc1cccc(-c2nnc(-c3ccco3)o2)c1`, the inhibition is 19.4%.

`O=C(Nc1cc(-c2nc3ncccc3o2)ccc1Cl)c1ccco1`: the inhibition was -5.97%.

Consider `COc1cc(C2/C(=C(\O)c3ccc4c(c3)CC(C)O4)C(=O)C(=O)N2c2nnc(C)s2)cc(OC)c1OC` (configuration not stated), for which the inhibition was -6.77%.

As to `COc1cccc(CNS(=O)(=O)c2ccc3c(c2)CC(C)N3C(=O)C2CCC2)c1` (configuration not stated), the inhibition was -3.12%.

As for `O=C(Nc1ccc(S(=O)(=O)N2CCCCC2)cc1)c1cnccn1`, the inhibition is -1.88%.

Consider `CC(=O)N1CCSc2ccc(S(=O)(=O)N3CCC(C)CC3)cc21`, for which the inhibition was -12.1%.

On to `COc1ccccc1Oc1nc(-c2cccnc2)nc2ccccc12`, for which the inhibition is 10.4%.

For the molecule `O=C(NCc1ccccc1Cl)C1CCN(c2ncnc3c2nc2n3CCCCC2)CC1`, the inhibition was -9.78%.

As to `CN1CCN(S(=O)(=O)c2cccc(C(=O)O)c2)CC1`, the inhibition is 24%.

Turning to `COc1cc2c(C(=O)N(C)c3cc(Cl)ccc3OC)cn(C)c(=O)c2cc1OC`, the inhibition was -4.23%.

Consider `COc1cc(NC(=O)c2cccs2)ccc1NC(=O)c1ccccc1Cl`, for which the inhibition is 39.7%.

In the case of `CCn1c(Cc2cccs2)nnc1SCC(=O)c1ccc(C)cc1`, the inhibition is 41.4% (active).

As to `COc1cccc(C(=O)Nc2nnc(S(=O)(=O)N3CCOCC3)s2)c1`, the inhibition was 7.84%.

For `O=C(CSC1=NCCS1)Nc1nc(-c2ccccc2)cs1`, the inhibition is 29.7%.

As to `Cc1cc(C(=O)N/N=C/c2ccc(N3CCOCC3)cc2)c(C)o1`, the inhibition was 46.9%.

For the molecule `CC(=O)c1ccc(OCC(O)CN2CCN(S(=O)(=O)c3cccc(Br)c3)CC2)cc1` (configuration not stated), the inhibition is -10%.

For the molecule `Cc1ccccc1C(=O)Nc1ccccc1NC(=O)c1ccccc1C`, the inhibition was -1.64%.

On to `COc1cccc(-n2c(=S)sc3c(=O)n(-c4ccccc4OC)c(SCC4OCCO4)nc32)c1`, for which the inhibition is -11.3%.

Regarding `Fc1cccc(Cl)c1COc1ccc(-c2nnco2)cc1`, the inhibition was 30.1%.

`Cc1cc(NC(=O)COc2ccc(Cl)cc2Cl)n(CCC#N)n1`: the inhibition was 87.8%.

As to `Brc1ccccc1CN1CCC(Cc2ccccc2)CC1`, the inhibition was 14.5%.

Take `CN(C(=O)COC(=O)CNC(=O)C12CC3CC(CC(C3)C1)C2)c1ccccc1`: the inhibition is 11.2%.

`O=C(Cn1c(-c2cncs2)nc2ccccc21)NC1CCCC1`: the inhibition is -2.75%.

Turning to `Cc1ccc(NN=C2C(=O)OC(C)(C)OC2=O)c(C)c1`, the inhibition was 93.9% (active).

Take `O=C(O)CSc1c2c(nc3cc(C(=O)Nc4cccc(C(F)(F)F)c4)ccc13)CCCC2`: the inhibition was -3.73%.

Consider `Cc1ccc(-c2cc(C(=O)Nc3nn[nH]n3)c3ccccc3n2)c(C)c1`, for which the inhibition was -11.6%.

Regarding `COc1ccc(C(=O)NNC(=O)c2cnccn2)cc1[N+](=O)[O-]`, the inhibition is -6.53%.

`C/C(=N\Nc1nncc2ccccc12)c1ccc(Cl)c([N+](=O)[O-])c1`: the inhibition is 59.8%.

On to `COc1ccc(N(Cc2ccc(N(C)C)cc2)C(=O)c2ccc(S(C)(=O)=O)cc2)cc1`, for which the inhibition was -10.5%.

On to `CNc1nc(-c2ccccc2)cc(-c2ccccc2)n1`, for which the inhibition was 1.28%.

For the molecule `COc1ccc(CCNC(=O)CCC(=O)NC2CCCCC2)cc1OC`, the inhibition is 10.5%.

Turning to `O=C(CC1C(=O)NCCN1Cc1ccc(-c2ccccc2)cc1)NCC1CCOCC1` (configuration not stated), the inhibition was -14.6%.
